Results from the supplement of paper PMC11417369.
In all, about 25,000 sequences were measured (“ln(normalized median fluorescence intensity)”: median about 9.3, highest 2% from about 10 on). This is one part of a sample in which the highest values are shown more often than they occur.

Test system: PF3D7_0420300 AP2 domain 1 (GST-tagged)
Assay: gcPBM binding intensity (ln(normalized median fluorescence intensity)); higher = stronger DNA binding
In short: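 The binding buffer was 1× PBS containing 1% milk, 0.2 mg/ml BSA, 0.5% salmon testes DNA and 0.03% Triton X-100. In it, GST-tagged P. falciparum DNA-binding domains expressed in E. coli were applied for 1 h to an Agilent 4 × 180k array of primer-extended double-stranded 36-bp intergenic genomic probes plus negative controls. Binding intensity, read with Alexa488 anti-GST antibody and a 488 nm scan, is the highest Masliner-normalised natural-log median intensity across replicate spots of either probe orientation.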

| Sequence | gcPBM binding intensity (ln) |
| --- | --- |
| TATAAATATACAAACACACATACAAACATATATATA [CACACA_site1120] | 9.91 |
| CATACTGTTATAAAATGTACGCATATACACACACAT [XGTACX_site7256] | 9.89 |
| TAATTATGCCAACACACACACACACCCAACTAAAAA [CACACA_site8823] | 10.2 |
| TATAACATAGGACACACACACATACATACACAAAAA [CACACA_site5062] | 10.2 |
| TATACGCAGAAACACACACACATACACCCACATACA [CACACA_site1723] | 10 |
| ACAAAAAAAAAAAAAAAAAGAAGAATATATCTATAT [CACACA_negctrl_site759] | 9.16 |
| TATATAAAAAATTCAATACACACCATATATAAATAT [CACACA_site3987] | 9.66 |
| CCCACAGACGGACACACACACATATATATATATATA [CACACA_site4351] | 9.81 |
| TTTTTTTTTTTTGTCACACATATGGAATATATCTAT [CACACA_site5899] | 9.26 |
| AAAAAAATTCTGACTTGTACATATAAAATTTACAAA [XGTACX_site4408] | 8.78 |
| TGGAGGTCAGTTCACAGTACCCAGAAACTCTACGAG [XGTACX_site2007] | 8.76 |
| TCTATATAGATTTGCACACATAAAAATGCTTATATA [CACACA_site2389] | 9.27 |
| GTGTCAAATTTTATAACACACAAAAGGTTATATAAG [CACACA_site7839] | 9.28 |
| ATAAAAAAAAGACACACACACATATATATATATATA [CACACA_site3073] | 9.67 |
| TAAACAGACATACATACACACATACATACAGACATA [CACACA_site6997] | 9.88 |
| CGCATACACAGACACACACACACATATAAATATGTA [CACACA_site6444] | 9.92 |
| TCATTTCACGGACACACACACACAATATATTTCCTT [CACACA_site6023] | 10.2 |
| CCCACAGACGGACACACACACACATATATATATATA [CACACA_site4352] | 10.1 |
| TTTCCTTTTTTAATATGTACACATATTATTATATCT [XGTACX_site3079] | 9.45 |
| ATTTATGTTATATATACACACACAAAAGAAAAAAAA [CACACA_site8977] | 9.82 |
| CTTGTCATTTGGCACACACACATGTATAGGTTATTA [CACACA_site5656] | 9.9 |
| TATTTTAATCGTAAGTGTACTCTTTTAAGTATATGT [XGTACX_site8591] | 9.2 |
| AAAAAAAAAAAAAACACACACACACCCATACCCATA [CACACA_site5577] | 10.1 |

| Sequence | gcPBM binding intensity (ln) |
| --- | --- |
| ATCGTTATATAATGTTGTACTTGTTATATATATATA [XGTACX_site7582] | 9.7 |
| AATCACCAAATATGTACACACCTTAACATGTTTATA [CACACA_site5180] | 9.64 |
| CTATTTCATGGACACACACACACAAACAAACATATA [CACACA_site4696] | 10.2 |
| TTAATAAGAGAGCAATAGGTGGACTGTTTCTTTTAT [CACACA_negctrl_site1239] | 9.22 |
| AAAAGAATTACTTTCACACATATATATCTGTAAATA [CACACA_site5798] | 9.15 |
| AAATTCCACGAACACACACACATATAAATAAATAAA [CACACA_site6697] | 9.97 |
| TTCGGAAAAATTAAAGCACACAAAAAAAAATAAAAA [CACACA_site8296] | 9.45 |
| CATATATACACATACACACACACACGGACACGCACA [CACACA_site6910] | 10.2 |
| AATAAATAAATAAATATATATATATATATATATATA [CACACA_negctrl_site708] | 8.86 |
| AAAAAAAACATCCTCACACATATATATATATATATA [CACACA_site5166] | 9.18 |
| TAGTATAATATGAACACACACACACCCACAAAAAAA [CACACA_site2009] | 10 |
| TCCTACATATAAAAATGTACCCATTGTTTTTTTTTT [XGTACX_site7205] | 9.11 |
| ATAATATGAAAACACACACACACACTAGAAAAAAAA [CACACA_site5153] | 10.3 |
| GTAATATCAATATAAAGTACACACTATAGTATGTAT [XGTACX_site4714] | 9.52 |
| TTATGTTCATTATATGCACACATATATATAAATGTA [CACACA_site8947] | 9.24 |
| ATAAATAAGATACGTACACACATATACAAAATATAC [CACACA_site3661] | 9.95 |
| TATATATAGAAACACACACACACACCCAAGCGTAGC [CACACA_site63] | 10.2 |
| TAAATTTTAATATGCACACAAAATGTTATATTAAAA [CACACA_site4366] | 9.11 |
| TTTATTAATAAACACACACACACACCCAAAATAAAA [CACACA_site7966] | 10.2 |
| GTATAATAGAAACACACACACACACCCAAAAAAAAA [CACACA_site2010] | 10.3 |
| CCATAAAAAGGATACACACACACACGCACATATATA [CACACA_site6550] | 10.2 |
| TACAGACATAGACACACACACACGCATAAAAAAAAA [CACACA_site6820] | 10.1 |
| AGTATAAATAAATCATAAACATATATATATATATAT [GTGCAC_negctrl_site356] | 9.2 |

| Sequence | gcPBM binding intensity (ln) |
| --- | --- |
| TATATATATAAATACACACACACACCCCAAAGCGTA [CACACA_site4211] | 10.1 |
| CTAAACAAAAAATAATGTACACATACATAAAAAATA [XGTACX_site1808] | 9.35 |
| TAAACACCCATATAAACACACATACATACATACATA [CACACA_site5383] | 9.7 |
| CTCAACAAAATATGAGTGCATTGTTATTACATATAT | 9.32 |
| AAAATAAAAAGAAAAAGAAAAAAGGGGGGGTAGGGG [CACACA_negctrl_site1048] | 10.2 |
| AATGGCAAAATAGGCACACACACATATACAGATATA [CACACA_site4726] | 10.1 |
| TATAATAAATCAAATGCACACACACTAATAAAAAAA [CACACA_site7937] | 10.1 |
| TCTTTTTAGATATATACACACCGTGTCTACCTATAC [CACACA_site7551] | 9.41 |
| TGATATTTTATTATTAAAATATATACATATATATAT [CACACA_negctrl_site1456] | 9.26 |
| ATCAAAAGAAAACACACACACATACATATATATATA [CACACA_site3795] | 10.1 |
| TATTTATTTTTTTTTGTGCACTTAATATAATCTTAC | 9.24 |
| AAAGATAAAAAAAGTACACACACACCGATATATATA [CACACA_site9006] | 10.2 |
| ATGGCCATAATATAGACACACATATATAAATATATA [CACACA_site2230] | 9.28 |
| TGTGTAAGATCTTGGATGATGATAAGAATCTACTAG [CACACA_negctrl_site1167] | 9.11 |
| TTTCGTAAAATGAAATGTACTCAAAAGTAAATATAA [XGTACX_site214] | 9.03 |
| TGCAACAAAATAAACACACACACACTAACACAAAAA [CACACA_site7567] | 10.1 |
| AAAAAAAAAAAAAACACACACACACCCACATATACA [CACACA_site2663] | 10.1 |
| AATGGAAAAATAGGCACACACACATAAATACAGATA [CACACA_site4844] | 10.3 |
| AAAGAATAATTAAATACACACATATTGCAGTAAAAA [CACACA_site7201] | 9.69 |
| CATACACCCATACATACACACATACATACACCCATA [CACACA_site5124] | 9.78 |
| CATATACATAAACACACACACACATAAATAAATATA [CACACA_site4864] | 10.2 |
| ACATCAAGCAGACACACACACACACCCACCCACCGA [CACACA_site371] | 10.2 |
| AATGCTATCATTAATGCACACATTTAAACTTAATAT [CACACA_site5878] | 9.36 |

| Sequence | gcPBM binding intensity (ln) |
| --- | --- |
| CAAACAAACAGACACACACACACACCCAAAAATGAT [CACACA_site2430] | 10.4 |
| AGGAATATCGAAAACTGTACTTGTATGTTTCATAAA [XGTACX_site6143] | 9.02 |
| TCTTCTTAACCAACTATGAAAAGGAAAAATATAACA [GTGCAC_negctrl_site565] | 9.06 |
| AACATTATAGGACACACACACACATATATATATATA [CACACA_site4721] | 10.2 |
| AGAAAAGAGAAATGGGCACACACACCCATATTATAT [CACACA_site8433] | 9.66 |
| CTCTTGTCATTTTGCACACACACATGGATAGGTTAT [CACACA_site5655] | 10.2 |
| TACACCCATAGACACACACACACGCATAAAAAAAAA [CACACA_site8428] | 9.93 |
| CACACCCACCAACACACACACAAAAAAAAAAAGAAA [CACACA_site500] | 9.59 |
| CATAAATACAGATATACACACATATATATATATATA [CACACA_site4528] | 9.45 |
| TTTATTAATTTATAGTGTACATATTAATAATATATT [XGTACX_site7949] | 9.09 |
| ATAAGAAAAAAGAACTGTACTAATAAAATATAAAAA [XGTACX_site3715] | 9.3 |
| AATAAAAAAAAAAAAAAAAAAAAAAAGACACTAAAA [CACACA_negctrl_site1075] | 9.33 |
| TTATAAAATAAACTTACACACATGAAATATTATATT [CACACA_site1945] | 9.49 |
| ATATATATATATGTATGTACATATTTTTTTTAACAC [XGTACX_site8475] | 9.24 |
| TAATAATAGAGACACACACACATAGACATATAAATA [CACACA_site6729] | 10.2 |
| GTATAATATGAACACACACACACACGCAAAAAAAAA [CACACA_site7036] | 10.1 |
| ATACTAAATGAACACACACACATATAGATTTATAAC [CACACA_site6200] | 10.2 |
| AAAATTCTTCGGGGGAGTACAAGGATATTCTACGTT [XGTACX_site3974] | 9.53 |
| TTAATATAACTTTTTGCACACTTAATTTTTTTTTTT [CACACA_site3364] | 9.44 |
| ACCTACATAACATACACACGCATATATATAATTTTA [CACACA_site2847] | 9.64 |
| ATATATATATAGTGCACACTTAAGAATATAAAGAGG [CACACA_site1151] | 9.45 |
